Legend:
Assay in all cases: DAPPL (digital affinity profiling via proximity ligation, sequencing); 10 mM Tris-HCl pH 7.5, 50 mM NaCl, 1 mM DTT, 4% glycerol, room temperature, 30 min; GST-TFs on glutathione beads, 16-mer random dsDNA library, 0.1% formaldehyde crosslink after washing; high values mean tight binding
[1] = biological target: T1, FLI1 (Homo sapiens, UniProt Q01543 1-452); settings: protein: recombinant; tags: N-terminal GST; dsDNA, one strand shown
T1 sequence: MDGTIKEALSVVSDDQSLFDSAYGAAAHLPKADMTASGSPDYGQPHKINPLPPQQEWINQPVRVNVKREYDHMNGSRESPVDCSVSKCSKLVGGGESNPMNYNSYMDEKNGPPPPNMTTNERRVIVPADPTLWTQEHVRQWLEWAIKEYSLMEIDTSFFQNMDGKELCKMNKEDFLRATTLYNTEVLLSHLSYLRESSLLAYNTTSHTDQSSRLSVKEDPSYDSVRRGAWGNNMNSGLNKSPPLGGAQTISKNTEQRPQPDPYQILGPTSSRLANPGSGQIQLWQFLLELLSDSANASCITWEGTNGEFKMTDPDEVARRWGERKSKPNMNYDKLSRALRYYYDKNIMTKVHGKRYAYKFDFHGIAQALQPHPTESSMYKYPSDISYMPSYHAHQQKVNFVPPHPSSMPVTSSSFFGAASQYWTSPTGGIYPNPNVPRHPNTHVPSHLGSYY
Method in brief: (§1)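 The binding signal reported is, for every hexamer, its read frequency for a factor over its read frequency for the tag-only sample. Reads came from pools of yeast-expressed, GST-fused human transcription factors on glutathione beads, barcoded with DNA and mixed with that sample, which were incubated with 200 nmole of a random double-stranded 16-mer DNA library in Tris/NaCl/DTT/glycerol buffer at room temperature for 30 min. After washing, the pools were crosslinked with 0.1% formaldehyde, proximity-ligated with BsaI/T4 ligase for 1 h at 37 °C, PCR-amplified and sequenced on an Illumina NextSeq500.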

[2] = biological target: T2, ELK1 (Homo sapiens, UniProt P19419 1-428); settings: protein: recombinant; tags: N-terminal GST; dsDNA, one strand shown
T2 sequence: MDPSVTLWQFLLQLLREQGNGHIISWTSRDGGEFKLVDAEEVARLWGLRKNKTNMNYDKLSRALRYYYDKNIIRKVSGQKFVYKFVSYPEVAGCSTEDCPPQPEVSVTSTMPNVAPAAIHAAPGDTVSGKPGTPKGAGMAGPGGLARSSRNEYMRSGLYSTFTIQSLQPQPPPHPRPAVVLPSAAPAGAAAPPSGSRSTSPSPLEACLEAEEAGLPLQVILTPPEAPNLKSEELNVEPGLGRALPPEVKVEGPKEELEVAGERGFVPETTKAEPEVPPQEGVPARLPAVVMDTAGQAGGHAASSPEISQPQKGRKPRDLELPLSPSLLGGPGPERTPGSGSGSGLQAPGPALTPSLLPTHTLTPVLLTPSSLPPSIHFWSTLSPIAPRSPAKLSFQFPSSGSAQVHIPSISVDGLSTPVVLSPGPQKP
Method in brief: as §1

[3] = biological target: T3, GABPA (Homo sapiens, UniProt Q06546 1-454); settings: protein: recombinant; tags: N-terminal GST; dsDNA, one strand shown
T3 sequence: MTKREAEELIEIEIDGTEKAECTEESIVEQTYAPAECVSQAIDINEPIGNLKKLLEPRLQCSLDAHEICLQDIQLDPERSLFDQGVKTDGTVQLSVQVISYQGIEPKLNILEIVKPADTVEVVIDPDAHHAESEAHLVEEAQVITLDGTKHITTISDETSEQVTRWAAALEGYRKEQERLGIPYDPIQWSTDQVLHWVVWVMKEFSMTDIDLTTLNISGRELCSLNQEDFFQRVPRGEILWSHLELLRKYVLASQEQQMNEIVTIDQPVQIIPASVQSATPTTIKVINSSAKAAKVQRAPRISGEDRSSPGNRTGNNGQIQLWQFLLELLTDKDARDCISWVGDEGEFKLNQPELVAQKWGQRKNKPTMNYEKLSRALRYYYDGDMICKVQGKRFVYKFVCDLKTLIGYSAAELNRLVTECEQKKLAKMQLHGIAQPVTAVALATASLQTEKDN
Method in brief: as §1

[4] = biological target: T4, ERG (Homo sapiens, UniProt P11308 1-479); settings: protein: recombinant; tags: N-terminal GST; dsDNA, one strand shown
T4 sequence: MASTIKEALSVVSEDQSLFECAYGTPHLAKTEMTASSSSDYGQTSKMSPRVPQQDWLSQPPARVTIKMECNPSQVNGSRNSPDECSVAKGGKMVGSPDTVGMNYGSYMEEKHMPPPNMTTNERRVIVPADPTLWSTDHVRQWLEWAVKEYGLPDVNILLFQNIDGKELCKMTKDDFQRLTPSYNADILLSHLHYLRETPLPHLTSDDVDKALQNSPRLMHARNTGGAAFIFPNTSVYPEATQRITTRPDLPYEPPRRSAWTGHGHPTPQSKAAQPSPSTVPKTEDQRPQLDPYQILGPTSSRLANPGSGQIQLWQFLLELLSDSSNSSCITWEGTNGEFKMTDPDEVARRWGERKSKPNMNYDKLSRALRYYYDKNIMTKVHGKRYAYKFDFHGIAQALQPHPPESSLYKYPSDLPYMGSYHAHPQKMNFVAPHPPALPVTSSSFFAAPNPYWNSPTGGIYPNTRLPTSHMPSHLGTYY
Method in brief: as §1

[5] = biological target: ELF1 (Homo sapiens, UniProt P32519 1-619); settings: protein: recombinant; tags: N-terminal GST; dsDNA, one strand shown
Chain of ELF1 (P32519 whole entry): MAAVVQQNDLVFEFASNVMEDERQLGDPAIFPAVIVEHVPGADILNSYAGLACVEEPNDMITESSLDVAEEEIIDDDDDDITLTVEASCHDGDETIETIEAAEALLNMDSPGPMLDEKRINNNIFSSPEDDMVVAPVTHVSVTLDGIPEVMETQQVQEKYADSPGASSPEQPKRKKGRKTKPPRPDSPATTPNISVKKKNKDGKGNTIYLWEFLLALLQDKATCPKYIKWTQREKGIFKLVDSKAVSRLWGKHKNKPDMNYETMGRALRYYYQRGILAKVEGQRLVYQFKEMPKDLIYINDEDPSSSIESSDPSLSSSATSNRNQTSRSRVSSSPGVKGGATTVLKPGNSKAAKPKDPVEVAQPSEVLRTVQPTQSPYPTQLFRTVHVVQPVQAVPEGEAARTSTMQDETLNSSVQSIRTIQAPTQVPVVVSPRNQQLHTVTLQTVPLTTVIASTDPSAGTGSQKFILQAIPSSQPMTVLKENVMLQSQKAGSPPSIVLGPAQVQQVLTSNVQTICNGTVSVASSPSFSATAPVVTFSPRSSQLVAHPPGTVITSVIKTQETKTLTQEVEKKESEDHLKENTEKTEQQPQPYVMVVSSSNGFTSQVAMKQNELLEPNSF
Method in brief: as §1

[6] = biological target: T5, EHF (Homo sapiens, UniProt Q9NZC4 1-300); settings: protein: recombinant; tags: N-terminal GST; dsDNA, one strand shown
T5 sequence: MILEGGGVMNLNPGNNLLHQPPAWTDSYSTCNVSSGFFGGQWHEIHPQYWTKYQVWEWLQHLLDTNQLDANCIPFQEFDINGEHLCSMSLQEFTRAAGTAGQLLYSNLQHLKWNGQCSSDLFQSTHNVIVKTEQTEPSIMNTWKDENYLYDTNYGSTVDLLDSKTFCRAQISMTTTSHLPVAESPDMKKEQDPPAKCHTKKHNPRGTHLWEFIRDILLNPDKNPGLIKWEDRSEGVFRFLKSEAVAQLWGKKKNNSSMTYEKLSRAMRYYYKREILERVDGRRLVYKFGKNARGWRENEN
Method in brief: as §1

[7] = biological target: SPI1 (Homo sapiens, UniProt P17947 1-270); settings: protein: recombinant; tags: N-terminal GST; dsDNA, one strand shown
Method in brief: as §1

[8] = biological target: SPIB (Homo sapiens, UniProt Q01892 1-262); settings: protein: recombinant; tags: N-terminal GST; dsDNA, one strand shown
Chain of SPIB (Q01892 whole entry): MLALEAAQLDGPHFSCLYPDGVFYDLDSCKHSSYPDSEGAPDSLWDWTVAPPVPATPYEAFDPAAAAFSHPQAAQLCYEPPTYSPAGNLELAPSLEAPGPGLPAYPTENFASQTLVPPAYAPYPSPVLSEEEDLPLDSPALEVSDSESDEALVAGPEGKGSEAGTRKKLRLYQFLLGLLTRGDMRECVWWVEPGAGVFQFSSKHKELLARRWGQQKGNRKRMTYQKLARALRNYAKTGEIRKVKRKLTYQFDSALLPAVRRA
Method in brief: as §1

[9] = biological target: T6, ELK3 (Homo sapiens, UniProt P41970 1-407); settings: protein: recombinant; tags: N-terminal GST; dsDNA, one strand shown
T6 sequence: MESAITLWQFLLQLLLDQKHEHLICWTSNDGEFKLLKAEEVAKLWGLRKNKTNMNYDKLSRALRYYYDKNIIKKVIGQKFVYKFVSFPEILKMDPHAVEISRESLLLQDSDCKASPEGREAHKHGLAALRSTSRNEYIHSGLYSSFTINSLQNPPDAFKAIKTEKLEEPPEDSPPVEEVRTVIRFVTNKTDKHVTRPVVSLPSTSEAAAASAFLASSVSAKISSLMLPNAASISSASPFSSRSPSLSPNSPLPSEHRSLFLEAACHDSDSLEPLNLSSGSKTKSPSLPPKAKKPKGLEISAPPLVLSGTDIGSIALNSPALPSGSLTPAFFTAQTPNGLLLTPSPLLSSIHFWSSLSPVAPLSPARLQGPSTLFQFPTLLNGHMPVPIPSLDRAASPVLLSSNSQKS
Method in brief: as §1

[10] = biological target: T7, FEV (Homo sapiens, UniProt Q99581 1-238); settings: protein: recombinant; tags: N-terminal GST; dsDNA, one strand shown
T7 sequence: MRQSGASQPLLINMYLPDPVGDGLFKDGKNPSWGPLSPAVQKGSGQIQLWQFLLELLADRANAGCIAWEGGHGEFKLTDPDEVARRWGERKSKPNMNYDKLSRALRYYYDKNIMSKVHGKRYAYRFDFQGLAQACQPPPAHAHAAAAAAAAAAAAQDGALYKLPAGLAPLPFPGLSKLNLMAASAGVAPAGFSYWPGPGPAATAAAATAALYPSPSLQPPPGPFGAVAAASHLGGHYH
Method in brief: as §1

[11] = biological target: ETV5 (Homo sapiens, UniProt P41161 1-510); settings: protein: recombinant; tags: N-terminal GST; dsDNA, one strand shown
Chain of ETV5 (P41161 whole entry): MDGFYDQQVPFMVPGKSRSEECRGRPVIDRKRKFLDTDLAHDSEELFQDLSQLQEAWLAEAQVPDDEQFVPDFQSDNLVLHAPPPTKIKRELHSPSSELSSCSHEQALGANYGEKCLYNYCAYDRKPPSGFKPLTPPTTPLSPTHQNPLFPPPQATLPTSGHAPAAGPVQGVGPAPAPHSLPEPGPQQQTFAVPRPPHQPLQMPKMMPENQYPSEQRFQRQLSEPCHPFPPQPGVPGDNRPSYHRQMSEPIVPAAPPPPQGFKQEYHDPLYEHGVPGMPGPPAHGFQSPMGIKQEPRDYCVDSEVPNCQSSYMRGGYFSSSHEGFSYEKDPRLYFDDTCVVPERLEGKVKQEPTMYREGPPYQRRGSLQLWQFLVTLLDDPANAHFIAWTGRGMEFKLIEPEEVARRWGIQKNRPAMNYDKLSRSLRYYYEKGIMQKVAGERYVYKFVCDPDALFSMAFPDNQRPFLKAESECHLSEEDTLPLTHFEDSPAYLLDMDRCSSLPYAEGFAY
Method in brief: as §1

[12] = biological target: HSF1 (Homo sapiens, UniProt Q00613 1-529); settings: protein: recombinant; tags: N-terminal GST; chain copies: 3; dsDNA, one strand shown
Chain of HSF1 (Q00613 whole entry): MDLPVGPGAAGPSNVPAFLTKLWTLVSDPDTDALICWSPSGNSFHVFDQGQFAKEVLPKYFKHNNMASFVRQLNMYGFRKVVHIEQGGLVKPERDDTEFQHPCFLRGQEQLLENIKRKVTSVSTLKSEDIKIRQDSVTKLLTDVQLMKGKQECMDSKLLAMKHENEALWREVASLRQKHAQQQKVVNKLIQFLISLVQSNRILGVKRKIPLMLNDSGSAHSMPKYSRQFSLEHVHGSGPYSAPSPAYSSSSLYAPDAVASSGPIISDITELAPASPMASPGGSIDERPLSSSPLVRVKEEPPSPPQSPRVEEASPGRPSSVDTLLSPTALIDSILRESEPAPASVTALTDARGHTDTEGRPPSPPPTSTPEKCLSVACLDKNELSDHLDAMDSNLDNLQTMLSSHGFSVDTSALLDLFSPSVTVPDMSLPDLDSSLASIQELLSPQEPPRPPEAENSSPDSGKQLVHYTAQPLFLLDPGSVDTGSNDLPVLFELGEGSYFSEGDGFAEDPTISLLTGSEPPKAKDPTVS
Method in brief: as §1

[13] = biological target: T8, SPIC (Homo sapiens, UniProt Q8N5J4 1-248); settings: protein: recombinant; tags: N-terminal GST; dsDNA, one strand shown
T8 sequence: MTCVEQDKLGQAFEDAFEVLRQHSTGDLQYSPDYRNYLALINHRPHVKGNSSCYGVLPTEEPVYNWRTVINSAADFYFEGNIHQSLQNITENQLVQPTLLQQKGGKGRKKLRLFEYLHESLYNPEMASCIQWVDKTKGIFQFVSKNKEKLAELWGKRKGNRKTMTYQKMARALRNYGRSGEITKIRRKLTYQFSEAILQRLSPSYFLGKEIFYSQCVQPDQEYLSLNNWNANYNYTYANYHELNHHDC
Method in brief: as §1

[14] = biological target: ELF4 (Homo sapiens, UniProt Q99607 1-663); settings: protein: recombinant; tags: N-terminal GST; dsDNA, one strand shown
Chain of ELF4 (Q99607 whole entry): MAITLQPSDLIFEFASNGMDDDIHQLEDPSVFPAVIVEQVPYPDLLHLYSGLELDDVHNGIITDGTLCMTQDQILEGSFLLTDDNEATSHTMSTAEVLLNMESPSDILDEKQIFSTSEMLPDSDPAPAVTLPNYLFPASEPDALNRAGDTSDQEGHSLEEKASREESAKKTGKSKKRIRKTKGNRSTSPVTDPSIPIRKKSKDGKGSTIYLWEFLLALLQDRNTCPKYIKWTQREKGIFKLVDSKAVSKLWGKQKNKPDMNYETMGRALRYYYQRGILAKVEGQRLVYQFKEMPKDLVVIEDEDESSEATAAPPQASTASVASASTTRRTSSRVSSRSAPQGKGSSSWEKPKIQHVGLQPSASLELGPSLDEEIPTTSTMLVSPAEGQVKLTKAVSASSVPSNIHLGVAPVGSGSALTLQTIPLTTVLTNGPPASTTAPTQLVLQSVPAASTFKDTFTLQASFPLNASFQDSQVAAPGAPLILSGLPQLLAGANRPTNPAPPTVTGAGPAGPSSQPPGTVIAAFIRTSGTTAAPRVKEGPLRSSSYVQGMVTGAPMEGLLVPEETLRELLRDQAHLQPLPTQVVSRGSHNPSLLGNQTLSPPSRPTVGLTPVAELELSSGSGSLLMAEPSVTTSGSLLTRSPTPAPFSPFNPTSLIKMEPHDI
Method in brief: as §1

[15] = biological target: T9, ELK4 (Homo sapiens, UniProt P28324-2 1-405); settings: protein: recombinant; tags: N-terminal GST; dsDNA, one strand shown
T9 sequence: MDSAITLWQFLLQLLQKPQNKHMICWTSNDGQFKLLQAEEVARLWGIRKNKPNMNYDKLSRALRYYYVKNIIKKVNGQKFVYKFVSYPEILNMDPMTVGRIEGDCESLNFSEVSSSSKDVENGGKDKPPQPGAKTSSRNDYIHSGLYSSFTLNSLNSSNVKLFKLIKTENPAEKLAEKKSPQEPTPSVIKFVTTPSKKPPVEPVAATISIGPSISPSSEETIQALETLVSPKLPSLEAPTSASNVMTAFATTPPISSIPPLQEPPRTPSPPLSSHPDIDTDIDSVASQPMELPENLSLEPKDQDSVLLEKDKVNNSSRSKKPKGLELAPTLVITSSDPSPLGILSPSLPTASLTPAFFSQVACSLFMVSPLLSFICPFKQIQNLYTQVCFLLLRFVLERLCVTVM
Method in brief: as §1

[16] = biological target: T10, ETV2 (Homo sapiens, UniProt O00321 1-342); settings: protein: recombinant; tags: N-terminal GST; dsDNA, one strand shown
T10 sequence: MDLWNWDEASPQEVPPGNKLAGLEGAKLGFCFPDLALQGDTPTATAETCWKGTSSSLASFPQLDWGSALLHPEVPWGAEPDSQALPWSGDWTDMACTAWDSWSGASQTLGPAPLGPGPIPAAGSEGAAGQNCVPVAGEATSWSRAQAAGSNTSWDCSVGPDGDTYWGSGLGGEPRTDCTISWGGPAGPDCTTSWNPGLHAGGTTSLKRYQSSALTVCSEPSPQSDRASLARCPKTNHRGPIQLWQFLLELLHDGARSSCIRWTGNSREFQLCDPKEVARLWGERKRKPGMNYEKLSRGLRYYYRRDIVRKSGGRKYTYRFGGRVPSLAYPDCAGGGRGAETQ
Method in brief: as §1

[17] = biological target: T11, ELF3 (Homo sapiens, UniProt P78545 1-371); settings: protein: recombinant; tags: N-terminal GST; dsDNA, one strand shown
T11 sequence: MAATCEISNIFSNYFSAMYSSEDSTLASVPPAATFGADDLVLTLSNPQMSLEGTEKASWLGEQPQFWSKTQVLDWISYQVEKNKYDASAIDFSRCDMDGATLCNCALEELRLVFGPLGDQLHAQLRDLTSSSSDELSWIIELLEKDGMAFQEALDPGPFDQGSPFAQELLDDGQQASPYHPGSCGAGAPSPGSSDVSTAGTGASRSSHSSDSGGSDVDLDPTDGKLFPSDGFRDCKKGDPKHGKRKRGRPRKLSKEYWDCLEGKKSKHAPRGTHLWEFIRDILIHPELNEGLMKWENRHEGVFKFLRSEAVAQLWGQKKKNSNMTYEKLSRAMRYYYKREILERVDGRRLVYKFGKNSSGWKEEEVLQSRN
Method in brief: as §1

[18] = biological target: CRX (Homo sapiens, UniProt O43186 1-299); settings: protein: recombinant; tags: N-terminal GST; dsDNA, one strand shown
Chain of CRX (O43186 whole entry): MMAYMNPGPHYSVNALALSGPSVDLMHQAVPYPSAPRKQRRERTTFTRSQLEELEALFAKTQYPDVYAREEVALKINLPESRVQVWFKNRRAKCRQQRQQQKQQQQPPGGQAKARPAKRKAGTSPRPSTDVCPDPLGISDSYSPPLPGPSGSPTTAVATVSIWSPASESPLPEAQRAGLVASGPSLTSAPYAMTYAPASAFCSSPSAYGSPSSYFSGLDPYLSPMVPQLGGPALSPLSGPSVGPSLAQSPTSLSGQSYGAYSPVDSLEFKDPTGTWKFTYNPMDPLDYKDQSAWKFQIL
Method in brief: as §1

[19] = biological target: ETV1 (Homo sapiens, UniProt P50549 1-477); settings: protein: recombinant; tags: N-terminal GST; dsDNA, one strand shown
Chain of ETV1 (P50549 whole entry): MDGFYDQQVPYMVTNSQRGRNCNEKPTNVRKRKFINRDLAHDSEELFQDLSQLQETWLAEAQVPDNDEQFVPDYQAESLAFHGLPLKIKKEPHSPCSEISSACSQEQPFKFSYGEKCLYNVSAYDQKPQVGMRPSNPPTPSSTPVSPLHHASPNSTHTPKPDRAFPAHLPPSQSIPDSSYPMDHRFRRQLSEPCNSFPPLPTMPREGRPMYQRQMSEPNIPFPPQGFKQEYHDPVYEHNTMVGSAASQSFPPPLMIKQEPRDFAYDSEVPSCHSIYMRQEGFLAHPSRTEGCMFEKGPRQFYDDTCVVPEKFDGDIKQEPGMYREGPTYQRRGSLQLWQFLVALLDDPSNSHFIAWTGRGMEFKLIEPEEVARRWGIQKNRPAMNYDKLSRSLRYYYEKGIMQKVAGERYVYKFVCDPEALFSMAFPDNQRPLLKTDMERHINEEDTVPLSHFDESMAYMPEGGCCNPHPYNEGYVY
Method in brief: as §1

Sequence: CTATAA
- binding signal [1]: 1.26 fold enrichment (6-mer frequency, TF over GST control)
- binding signal [2]: 1.22 fold enrichment (6-mer frequency, TF over GST control)
- binding signal [3]: 1.18 fold enrichment (6-mer frequency, TF over GST control)
- binding signal [4]: 1.2 fold enrichment (6-mer frequency, TF over GST control)
- binding signal [5]: 1.27 fold enrichment (6-mer frequency, TF over GST control)
- binding signal [6]: 1.12 fold enrichment (6-mer frequency, TF over GST control)
- binding signal [7]: 1.25 fold enrichment (6-mer frequency, TF over GST control)
- binding signal [8]: 1.35 fold enrichment (6-mer frequency, TF over GST control)
- binding signal [9]: 1.25 fold enrichment (6-mer frequency, TF over GST control)
- binding signal [10]: 1.16 fold enrichment (6-mer frequency, TF over GST control)
- binding signal [11]: 1.23 fold enrichment (6-mer frequency, TF over GST control)
- binding signal [12]: 1.51 fold enrichment (6-mer frequency, TF over GST control)
- binding signal [13]: 1.35 fold enrichment (6-mer frequency, TF over GST control)
- binding signal [14]: 1.26 fold enrichment (6-mer frequency, TF over GST control)
- binding signal [15]: 1.36 fold enrichment (6-mer frequency, TF over GST control)
- binding signal [16]: 1.15 fold enrichment (6-mer frequency, TF over GST control)
- binding signal [17]: 1.25 fold enrichment (6-mer frequency, TF over GST control)
- binding signal [18]: 1.83 fold enrichment (6-mer frequency, TF over GST control)
- binding signal [19]: 1.2 fold enrichment (6-mer frequency, TF over GST control)

— PMC7862700, “An all-to-all approach to the identification of sequence-specific readers for epigenetic DNA modifications on cytosine”
